“And” between values parts separate entries of the source, which are not always exact repeats. Identical values can stand only once. In all, about 5,500 compounds went through this assay and about 2,000 (36%) were called active. Not shown: some 18% with an inconclusive outcome. No stated cut-off is given here; in the data, active means normalized growth mostly below about 0.91 (no sharp cut-off); inconclusive means no clear call, values can overlap the other calls; inactive means mostly above about 0.92. The list shows a part of the results.
Assay: chemical genetic growth profiling, strain panel (AID 1159580);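 further: tested at 20 µM; growth read once vehicle control cultures reached saturation at 30 °C; 1 = growth at the plate median or of vehicle wells; lower values mean less growth of the strain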
Conditions: S. cerevisiae deletion strains, growth OD
[1] = locus YHR030C, strain SLT2, active compounds read low
[2] = locus YHR079C, strain IRE1, active compounds read low
[3] = locus YJL095W, strain BCK1, active compounds read low
[4] = locus YJR066W, strain TOR1, active compounds read low
[5] = locus YLR113W, strain HOG1, active compounds read low
[6] = locus YNL183C, strain NPR1, active compounds read low
[7] = locus YOR231W, strain MKK1, active compounds read low
[8] = locus YPL256C, strain CLN2, active compounds read low

Measured: normalized growth

CCCCCCCCCCCCCCCC[n+]1ccccc1
active: locus YAL013W, strain DEP1, active compounds read low 0.0574 | locus YAL021C, strain ccr4, active compounds read low 0.0611 | locus YAL026C, strain drs2, active compounds read low 0.0581 | locus YAL030W, strain snc1, active compounds read low 0.0525 | locus YBL061C, strain skt5, active compounds read low 0.0581 | locus YBR009C, strain hhf1, active compounds read low 0.0558 | locus YBR021W, strain FUR4, active compounds read low 0.0963 | locus YBR023C, strain chs3, active compounds read low 0.0594 | locus YBR171W, strain sec66, active compounds read low 0.0739 | locus YBR229C, strain ROT2, active compounds read low 0.0303 | locus YBR231C, strain swc5, active compounds read low 0.0577 | locus YBR279W, strain paf1, active compounds read low 0.0555 | locus YCL011C, strain gbp2, active compounds read low 0.053 | locus YCL016C, strain dcc1, active compounds read low 0.0599 | locus YCL029C, strain bik1, active compounds read low 0.058 | locus YCL061C, strain MRC1, active compounds read low 0.0607 | locus YCL069W, strain vba3, active compounds read low 0.0581 | locus YCR088W, strain abp1, active compounds read low 0.0584 | locus YDL005C, strain med2, active compounds read low 0.0695 | locus YDL035C, strain GPR1, active compounds read low 0.0498 | locus YDL040C, strain nat1, active compounds read low 0.0541 | locus YDL074C, strain BRE1, active compounds read low 0.0827 | locus YDL101C, strain DUN1, active compounds read low 0.0526 | locus YDL134C, strain PPH21, active compounds read low 0.0538 | locus YDL185W, strain tfp1, active compounds read low 0.0538 | locus YDL192W, strain arf1, active compounds read low 0.0595 | locus YDR001C, strain nth1, active compounds read low 0.0571 | locus YDR069C, strain doa4, active compounds read low 0.0582 | locus YDR101C, strain arx1, active compounds read low 0.0554 | locus YDR137W, strain rgp1, active compounds read low 0.0947 | locus YDR150W, strain NUM1, active compounds read low 0.0551 | locus YDR159W, strain sac3, active compounds read low 0.0818 | locus YDR162C, strain NBP2, active compounds read low 0.047 | locus YDR195W, strain ref2 0.109 | locus YDR297W, strain sur2, active compounds read low 0.0517 | locus YDR318W, strain mcm21, active compounds read low 0.0596 | locus YDR334W, strain swr1, active compounds read low 0.061 | locus YDR335W, strain msn5, active compounds read low 0.0563 | locus YDR388W, active compounds read low 0.0552 | locus YDR392W, strain spt3, active compounds read low 0.068 | locus YDR502C, strain sam2, active compounds read low 0.0615 | locus YEL003W, strain gim4, active compounds read low 0.0501 | locus YEL037C, strain rad23, active compounds read low 0.0542 | locus YEL061C, strain CIN8 (second series), active compounds read low 0.0582 | locus YEL061C, strain CIN8, active compounds read low 0.0502 | locus YER015W, strain faa2, active compounds read low 0.0581 | locus YER016W, strain bim1, active compounds read low 0.0593 | locus YER110C, active compounds read low 0.0712 | locus YER111C, strain swi4, active compounds read low 0.0669 | locus YER155C, strain BEM2 (second series), active compounds read low 0.0821 | locus YER155C, strain BEM2, active compounds read low 0.0622 | locus YER167W, strain BCK2, active compounds read low 0.0514 | locus YFR010W, strain ubp6, active compounds read low 0.0662 | locus YGL078C, strain dbp3, active compounds read low 0.0557 | locus YGL086W, strain mad1, active compounds read low 0.0563 | locus YGL167C, strain pmr1, active compounds read low 0.0673 | locus YGL173C, strain kem1, active compounds read low 0.0629 | locus YGL227W, strain vid30, active compounds read low 0.062 | locus YGL240W, strain doc1, active compounds read low 0.0671 | locus YGL248W, strain PDE1, active compounds read low 0.0451 | locus YGL253W, strain hxk2, active compounds read low 0.0516 | locus YGR135W, strain pre9, active compounds read low 0.0612 | locus YGR252W, strain gcn5, active compounds read low 0.17 | locus YHR013C, strain ard1, active compounds read low 0.0961 | locus YHR027C, strain rpn1, active compounds read low 0.0594 | [1] 0.0512 and 0.0945 | locus YHR079C, strain IRE1 (second series), active compounds read low 0.0605 | [2] 0.11 | locus YHR094C, strain hxt1, active compounds read low 0.0564 | locus YHR129C, strain ARP1, active compounds read low 0.0537 | locus YHR142W, strain chs7, active compounds read low 0.0693 | locus YHR200W, strain rpn10, active compounds read low 0.0581 | locus YIL066C, strain RNR3, active compounds read low 0.0411 | locus YIL073C, strain SPO22, active compounds read low 0.106 | locus YIL125W, strain kgd1, active compounds read low 0.0545 | locus YIR030C, strain dcg1, active compounds read low 0.0571 | locus YJL092W, strain hpr5, active compounds read low 0.0574 | locus YJL095W, strain BCK1 (second series), active compounds read low 0.0528 | [3] 0.0624 and 0.0966 | locus YJL115W, strain asf1, active compounds read low 0.0684 | locus YJL129C, strain trk1, active compounds read low 0.0768 | locus YJL134W, strain LCB3, active compounds read low 0.047 | locus YJL154C, strain vps35, active compounds read low 0.057 | locus YJL164C, strain tpk1, active compounds read low 0.0549 | locus YJL166W, strain qcr8, active compounds read low 0.0563 | locus YJL168C, strain set2, active compounds read low 0.0564 | locus YJL187C, strain SWE1 (second series), active compounds read low 0.0398 | locus YJL187C, strain SWE1, active compounds read low 0.0529 | locus YJR043C, strain POL32, active compounds read low 0.0648 | [4] -0.000212 | locus YKL009W, strain mrt4, active compounds read low 0.0643 | locus YKL068W, active compounds read low 0.0564 | locus YKL085W, strain MDH1 (second series), active compounds read low 0.0485 | locus YKL085W, strain MDH1, active compounds read low 0.0485 | locus YKL160W, strain elf1, active compounds read low 0.058 | locus YKR001C, strain vps1, active compounds read low 0.0609 | locus YKR026C, strain gcn3, active compounds read low 0.058 | locus YKR091W, strain srl3, active compounds read low 0.0563 | locus YLL001W, strain dnm1, active compounds read low 0.0595 | locus YLL026W, active compounds read low 0.0533 | locus YLL041C, strain sdh2, active compounds read low 0.0527 | locus YLR027C, strain aat2, active compounds read low 0.0516 | locus YLR039C, strain RIC1, active compounds read low 0.101 | locus YLR058C, strain SHM2, active compounds read low 0.0432 | locus YLR102C, strain apc9, active compounds read low 0.058 | [5] 0.126 | locus YLR221C, strain rsa3, active compounds read low 0.0565 | locus YLR258W, strain gsy2, active compounds read low 0.0549 | locus YLR262C, strain YPT6 (second series), active compounds read low 0.0739 | locus YLR262C, strain YPT6, active compounds read low 0.0999 | locus YLR268W, strain sec22, active compounds read low 0.0648 | locus YLR320W, strain mms22, active compounds read low 0.0701 | locus YLR330W, strain CHS5, active compounds read low 0.0543 | locus YLR342W, strain FKS1 (second series), active compounds read low 0.0596 | locus YLR342W, strain FKS1, active compounds read low 0.0608 | locus YLR357W, strain rsc2, active compounds read low 0.119 | locus YLR370C, strain arc18, active compounds read low 0.0588 | locus YLR371W, strain rom2, active compounds read low 0.0606 | locus YLR384C, strain iki3, active compounds read low 0.0569 | locus YLR418C, strain cdc73, active compounds read low 0.0923 | locus YML016C, strain PPZ1, active compounds read low 0.0531 | locus YML032C, strain rad52, active compounds read low 0.0676 | locus YML120C, strain ndi1, active compounds read low 0.0532 | locus YML124C, strain tub3, active compounds read low 0.0589 | locus YMR058W, strain fet3, active compounds read low 0.0569 | locus YMR078C, strain ctf18, active compounds read low 0.0681 | locus YMR125W, strain sto1, active compounds read low 0.0655 | locus YMR129W, active compounds read low 0.0538 | locus YMR205C, strain PFK2, active compounds read low 0.0777 | locus YMR223W, strain ubp8, active compounds read low 0.061 | locus YMR231W, strain pep5, active compounds read low 0.0645 | locus YMR307W, strain GAS1, active compounds read low 0.134 | locus YNL067W, strain RPL9B, active compounds read low 0.0493 | locus YNL071W, strain lat1, active compounds read low 0.0582 | locus YNL153C, strain GIM3, active compounds read low 0.0537 | [6] -0.00168 | locus YNL209W, strain ssb2, active compounds read low 0.0552 | locus YNL233W, strain BNI4, active compounds read low 0.0562 | locus YNL248C, strain rpa49, active compounds read low 0.0711 | locus YNL250W, strain rad50, active compounds read low 0.0768 | locus YNL271C, strain bni1, active compounds read low 0.0589 | locus YNL298W, strain CLA4, active compounds read low 0.0577 | locus YNL307C, strain MCK1, active compounds read low 0.0655 | locus YNL322C, strain KRE1 (second series), active compounds read low 0.06 | locus YNL322C, strain KRE1, active compounds read low 0.048 | locus YNR049C, strain mso1, active compounds read low 0.0552 | locus YNR052C, strain pop2, active compounds read low 0.0583 | locus YOL147C, strain pex11, active compounds read low 0.0569 | locus YOR001W, strain rrp6, active compounds read low 0.0649 | locus YOR061W, strain CKA2, active compounds read low 0.0309 | locus YOR069W, strain VPS5, active compounds read low 0.0516 | locus YOR070C, strain gyp1, active compounds read low 0.0562 | locus YOR080W, strain dia2, active compounds read low 0.0607 | locus YOR083W, strain WHI5, active compounds read low 0.0593 | locus YOR106W, strain vam3, active compounds read low 0.0617 | locus YOR136W, strain idh2, active compounds read low 0.0704 | locus YOR144C, strain elg1, active compounds read low 0.0544 | locus YOR184W, strain ser1, active compounds read low 0.0674 | [7] 0.0972 | locus YOR265W, strain rbl2, active compounds read low 0.0533 | locus YOR270C, strain vph1, active compounds read low 0.0863 | locus YOR290C, strain snf2, active compounds read low 0.0573 | locus YOR316C, strain cot1, active compounds read low 0.0567 | locus YPL051W, strain arl3, active compounds read low 0.06 | locus YPL055C, strain LGE1, active compounds read low 0.0709 | locus YPL078C, strain atp4, active compounds read low 0.0604 | locus YPL106C, strain sse1, active compounds read low 0.0881 | locus YPL240C, strain hsp82, active compounds read low 0.0535 | locus YPL241C, strain CIN2, active compounds read low 0.0502 | [8] 0.113 | locus YPR119W, strain clb2, active compounds read low 0.0599 | locus YPR141C, strain kar3, active compounds read low 0.0617 | locus YPR163C, strain tif3, active compounds read low 0.0683 | locus YPR167C, strain met16, active compounds read low 0.06 | strain wtn01, active compounds read low 0.061

CCCCCCCCCCCCCCCCCCCCCCO
inactive: [1] 1.08 | [2] 0.973 | [3] 0.989 | [4] 0.967 | [5] 0.965 | [6] 0.916 | [7] 0.99 | [8] 0.99
